Laboratory results reported in PubChem BioAssay AID449762 (Southern Research Specialized Biocontainment Screening …, 2010).
Among all 330,000 compounds or so, about 1,900 (0.58%) were called active. Roughly 4% stayed inconclusive and do not appear here. The list is a sample of the results. Entries with a potency or affinity are not part of this list. A number with no mark means an inactive call. Rule as the data show it: inconclusive = inhibition above about 70% without an active follow-up result; inactive = below that.

Experiment: M. tuberculosis growth inhibition, HTS (AID 449762);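 also: bacterial growth assessed after seven days of incubation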
Conditions: M. tuberculosis H37Rv growth inhibition, 7H9 media; at 25 µM; active compounds read high
Compound `O=C(NNS(=O)(=O)c1ccccc1[N+](=O)[O-])c1ccc(O)cc1` has an inhibition of 13.9%.
For `COC(=O)[C@]1(Cc2ccccc2)N[C@H](CN(C)C(=O)c2ccc(C)cc2)[C@@H]2C(=O)N(C)C(=O)[C@@H]21`, the inhibition was 2.73%.
In the case of `CCOc1ccccc1C1N=C(c2ccc(OC)cc2)CC(c2ccccc2O)N1` (stereo unspecified), the inhibition is reported as 13%.
`CCC1(C)N=C(c2ccc3c(c2)OCO3)CC(c2ccccc2O)N1` (stereo unspecified) showed an inhibition of -5.31%.
`COc1cccc2cc(C(=O)N3CCCCC3C)c(=O)oc12` (stereo unspecified) showed an inhibition of -7.25%.
In the case of `COCCOC(=O)c1c(N)n(CCCN2CCOCC2)c2nc3ccccc3nc12`, the inhibition is reported as 0.66%.
`COC(=O)c1c(N)n(CCCN2CCOCC2)c2nc3ccccc3nc12` gave an inhibition of 4.91%.
`Cc1[nH]c2ccccc2c1/C=N/NC(=O)CNC(=O)c1ccco1` gave an inhibition of 1.49%.
`COCCn1c(=S)[nH]c2cc(C(=O)N3CCc4ccccc4C3)ccc2c1=O` gave an inhibition of 5.9%.
For `CC[C@H](C)[C@H](NC(N)=O)C(=O)NCCc1ccc(Cl)cc1Cl`, the inhibition was -2.03%.
For `Cc1ccc(CNc2ccc3nnc(-c4ccccc4)n3n2)cc1`, the inhibition was -2.25%.
`Clc1ccc(CNc2ccc3nnc(-c4ccccc4)n3n2)cc1` showed an inhibition of -9.56%.
With `Cc1cc(C)n(CCOC(=O)C2C(C=C(Cl)Cl)C2(C)C)n1` (stereo unspecified) the inhibition was 6.12%.
`C=C1c2cccc(O)c2C(O)=C2C(=O)[C@]3(O)C(O)=C(C(N)=O)C(=O)[C@@H](N(C)C)[C@@H]3[C@@H](O)[C@H]12` showed an inhibition of 69.5%.
Work on `CN(C)[C@@H]1C(=O)C(C(N)=O)=C(O)[C@@]2(O)C(=O)C3=C(O)c4c(O)cccc4[C@@](C)(O)[C@H]3[C@H](O)[C@@H]12` yielded an inhibition of 31.9%.
`CN(C)[C@@H]1C(=O)C(C(N)=O)=C(O)[C@@]2(O)C(=O)C3=C(O)c4c(O)cccc4[C@@](C)(O)[C@H]3C[C@@H]12` gave an inhibition of 22.5%.
Compound `CSC(=NC#N)N1CCN(c2c(C)cccc2C)CC1` has an inhibition of -2.97%.
With `CC(C)CCNC(=O)C1CC(c2cccc(F)c2)=NO1` (stereo unspecified) the inhibition was -4.76%.
In the case of `O=C(NC1CCCC1)C1CCCN1S(=O)(=O)c1cccc2cccnc12` (stereo unspecified), the inhibition is reported as -5.92%.
In the case of `CC1CCCC(NC(=O)C2CCN(C(=O)Nc3ccccc3)CC2)C1C` (stereo unspecified), the inhibition is reported as -2.53%.
`CCC(C)[C@H](NC(=O)[C@H](Cc1ccccc1)n1c(=O)[nH]c2ccccc2c1=O)C(=O)N1CCC(C(=O)O)CC1` (stereo partly specified) showed an inhibition of -6.06%.
`CC(C)(Oc1ccc(Cl)cc1)C(=O)OCC(=O)N1CCCC1` gave an inhibition of -3.13%.
With `O=C(OCC(=O)N1CCCC1)c1cnc(Cl)c(Cl)c1` the inhibition was 2.91%.
Compound `COc1ccc(N2CCN(C(=O)C(C)(C)Oc3ccc(Cl)cc3)CC2)cc1` has an inhibition of 2.08%.
Compound `O=C(COC(=O)c1cnc(Cl)c(Cl)c1)c1ccc(F)cc1` has an inhibition of 2.14%.
`O=C(OCC(=O)N1CCOCC1)c1cnc(Cl)c(Cl)c1` gave an inhibition of -0.51%.
In the case of `CCOc1ccc(C(C)=O)cc1COC(=O)c1cnc(Cl)c(Cl)c1`, the inhibition is reported as -3.39%.
Work on `O=c1[nH]cc(S(=O)(=O)Nc2ccc3c(c2)OCO3)c(=O)[nH]1` yielded an inhibition of 7.53%.
Work on `COc1ccc2nc(N3C(=O)C(O)=C(C(=O)c4ccco4)C3c3ccccc3OC)sc2c1` (stereo unspecified) yielded an inhibition of 0.62%.
In the case of `COc1cccc(C2CC(c3ccccc3OC)n3ncnc3N2)c1` (stereo unspecified), the inhibition is reported as -5.17%.
With `CC(=O)N/C(=C\c1ccccc1)C(=O)NC(C)C(=O)O` (stereo unspecified) the inhibition was -2.83%.
`O=C(COC(=O)c1cc2ccccc2cc1O)Nc1cccnc1Cl` showed an inhibition of -17%.
`C=CCNC(=O)N1CCc2[nH]c3ccc(F)cc3c2C1` showed an inhibition of -1.16%.
`CC(OC(=O)Cc1n[nH]c(=O)c2ccccc12)C(=O)Nc1ccc(F)cc1Cl` (stereo unspecified) gave an inhibition of -10.4%.
With `Cn1c(C(=O)N(Cc2ccccc2)Cc2ccccn2)cc2sccc21` the inhibition was -2.09%.
`Cc1cccc(C(=O)OCC(=O)Nc2ccccc2C(=O)NC2CC2)c1` gave an inhibition of -11.3%.
Work on `Cn1c(SCC(=O)c2ccc3c(c2)OCCO3)nnc1C(F)(F)F` yielded an inhibition of -5.9%.
`O=C(/C=C/c1ccc[nH]1)c1ccc(F)cc1` gave an inhibition of 2.02%.
For `O=C(/C=C/c1c(F)cccc1Cl)c1ccc(O)cc1`, the inhibition was -0.9%.
Compound `Cc1cc(C)n2c(Br)c(CSc3nc4ccccc4s3)nc2n1` has an inhibition of -0.87%.
Work on `CC(NC(=O)CSC(=S)N1CCCC1)c1ccc(S(N)(=O)=O)cc1` (stereo unspecified) yielded an inhibition of -7.22%.
Compound `Cc1cc(/C=N/NC(=O)c2cccs2)c(C)n1-c1cnccn1` has an inhibition of 11.2%.
For `Cc1cc(/C=N/NC(=O)c2cccs2)c(C)n1-c1ccccc1`, the inhibition was 3.6%.
Compound `Cc1ccc(C)c(OCC(=O)NNC(=O)CCN2CCN(c3ccccc3)CC2)c1` has an inhibition of 7.6%.
Work on `COc1cccc(NC(=O)CSc2nnc(-c3cc(C)[nH]n3)n2N)c1` yielded an inhibition of 7.87%.
Work on `CCc1cc2c(=O)c(-c3nc4ccccc4n3C)c(C)oc2c(CN2CCCCC2)c1O` yielded an inhibition of -5.94%.
In the case of `CCc1cc2c(=O)c(-c3cnn(-c4ccccc4)c3)c(C(F)(F)F)oc2c(CN(C)C)c1O`, the inhibition is reported as 5.42%.
With `CC1CN(C(=O)CCC(=O)N2CCN(c3cccc(C(F)(F)F)c3)CC2)c2ccccc2O1` (stereo unspecified) the inhibition was 9.11%.
In the case of `COc1ccccc1NC(=O)N(Cc1ccccc1)C1=NCC(C)S1` (stereo unspecified), the inhibition is reported as 6.61%.
For `CCOC(=O)c1c(C)n(C)c2ccc(OCC(O)CNCCc3ccccc3)cc12` (stereo unspecified), the inhibition was 15.2%.
`OC(CNCC1CCCO1)COc1ccc(OCC(O)CNCC2CCCO2)cc1` (stereo unspecified) showed an inhibition of 5.75%.
`COc1ccc(N2CCN(C(=O)c3sc4ncn(CC(=O)N5CCCCC5C)c(=O)c4c3C)CC2)cc1` (stereo unspecified) gave an inhibition of -4.52%.
`O=C(CSc1nn(-c2ccc(Cl)cc2)c(=S)s1)NCC1CCCO1` (stereo unspecified) showed an inhibition of 69.3%.
`O=C(CSc1nc(-c2ccc(F)cc2)cs1)NCC1CCCO1` (stereo unspecified) showed an inhibition of -0.07%.
In the case of `CCCCCCCCCCSc1n[nH]c(NC(C)=O)n1`, the inhibition is reported as 4.39%.
In the case of `COc1ccc(OC)c(-c2csc(NC(=O)COC(=O)C3(C)CC3(Cl)Cl)n2)c1` (stereo unspecified), the inhibition is reported as 8.7%.
